# In the supplement of paper PMC11219838:
# Values without a mark were called inactive.
# Test system: Caenorhabditis elegans L1 (N2)
# Assay: survival and reproduction score of C. elegans L1 (0: 0-10 living worms, 1: 11-20, 2: 21-50, 3: >50, 4: overgrown) (score 0-4); higher = more worms, less nematicidal, active = 1 or less; extreme values may be limits of the assay
# Details: 60 µM; 6 days; temperature: 20 °C
# Method in brief: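 About 20 synchronized C. elegans N2 L1s were added per 96-well well with E. coli HB101 in liquid NGM, and compound was pinned to 60 µM final (0.6% v/v DMSO). Sealed plates were shaken at 200 rpm for 6 days at 20 °C. Survival and reproduction were scored under a dissection microscope as an ordinal score of living worms per well. The scale ran 0 (0–10 worms) to 4 (overgrown, starved), and two biological replicates were averaged.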
row,SMILES,survival and reproduction score
1,Nc1nc(CSc2nnc(-c3ccccc3)o2)cs1,4
2,COc1ccc(-c2nnc(SCC(=O)N(C)c3ccccc3)o2)cc1,4
3,COc1ccc(OCc2nc(-c3cccc(Br)c3)no2)cc1,4
4,Cc1ccccc1OCc1nc(-c2ccc(NC(=O)c3ccc(Br)o3)cc2)no1,4
5,Cc1cccc(NC(=O)CSc2nnc(-c3ccncc3)o2)c1C,4
6,Cc1cc(Cl)ccc1OCc1nc(-c2ccc(F)cc2)no1,4
7,Cc1ccc(-c2nnc(SCC(=O)Nc3ccccc3)o2)cc1,4
8,CC(=O)Nc1ccc(-c2nnc(SCc3ccccc3)o2)cc1,4
9,O=C(CSc1nnc(-c2cccnc2)o1)c1ccc2ccccc2c1,4
10,COC(=O)CSc1nnc(-c2ccc(C(C)(C)C)cc2)o1,3.5
11,Cc1ccc(-c2nnc(SCc3ccccc3)o2)cc1,0 (active)
12,Cc1ccc(-c2nc(-c3cccc(C)c3)no2)cc1,1 (active)
13,C=CCOc1ccc(-c2nc(-c3cccnc3)no2)cc1,0 (active)
14,Cc1cc(C)cc(-c2nc(-c3ccc(Cl)cc3)no2)c1,4
15,O=C(CSc1nnc(-c2ccc(Br)cc2)o1)Nc1ccc2ccccc2c1,4
16,Cc1cc(OCc2nc(-c3cccnc3)no2)c(C)c(C)c1Br,4
17,COc1ccc(-c2nc(-c3ccc(C(F)(F)F)cc3)no2)cc1,4
18,COc1ccc(Cl)cc1NC(=O)CSc1nnc(-c2ccc(C)cc2)o1,4
19,O=C(CSc1nnc(-c2cccc(Cl)c2)o1)Nc1ccccc1,4
20,CC(C)c1ccc(NC(=O)CSc2nnc(-c3ccc(Br)cc3)o2)cc1,4

row,SMILES,survival and reproduction score
1,Cc1cc(C)c(NC(=O)CSc2nnc(-c3ccc(Br)cc3)o2)c(C)c1,4
2,COc1ccc(-c2nnc(SCC(=O)Nc3ccc(Br)c(C)c3)o2)cc1,4
3,N#Cc1ccc(OCc2nc(-c3ccc(Br)o3)no2)cc1,4
4,Cn1c(SCc2nc(-c3cccs3)no2)nnc1-c1ccco1,4
5,COc1cccc(-c2noc(COc3ccc(Cl)cc3)n2)c1,4
6,Cc1cccc(-c2noc(COc3ccc(C)cc3C)n2)c1,4
7,CCOc1nc(-c2ccc(C)cc2)ccc1-c1noc(CC)n1,4
8,C=CCSc1nnc(-c2ccc(Br)cc2)o1,0 (active)
9,COc1ccccc1NC(=O)c1ccccc1-c1nc(-c2ccc(Cl)cc2)no1,4
10,Cc1cccc(OCc2nc(-c3ccccc3)no2)c1,1.5
11,Cc1ccc(NC(=O)CSc2nnc(-c3ccncc3)o2)cc1Cl,4
12,COc1ccc(-c2nnc(SCc3ccc(Cl)cc3Cl)o2)cc1,4
13,Cc1cnnn1-c1ccc(-c2nc(-c3ccc(Cl)cc3)no2)cc1,4
14,O=C(CSc1nnc(-c2ccco2)o1)Nc1ccccc1F,4
15,COc1cccc(-c2noc(-c3c(F)cccc3F)n2)c1,4
16,COc1ccc(-c2noc(COc3ccc(C)cc3Br)n2)cc1,4
17,CCOc1cc(-c2nc(-c3cccnc3)no2)cc(OCC)c1OCC,4
18,Cc1cccc(-c2nnc(SCC(=O)NCCc3ccccc3)o2)c1,4
19,CCOc1ccccc1-c1nc(-c2ccc(NC(=O)Cc3ccccc3OC)cc2)no1,4
